This is a sample that favours compounds with a hit; in the whole collection about 2.3% have one here.
FUS yeast rescue: FUS proteinopathy suppression in yeast | S. cerevisiae FUS-expressing, growth rescue, OD600, 24 h | actives 0.24% (n = 390,000) | AID 1347120 | Potency, µM (doses to about 76.6 µM), usual class: activators; note: nearly all actives have a fitted effect of over 55% in size
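Read-out: OD at 600 nm after 24hr at 30C, reporting rescue of FUS-induced yeast toxicity. Cells at OD 0.005 in galactose (2%) minimal medium; compounds tested in a dilution series; CP55940 titration from 92uM final as control.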
BCR signal inh: chronic active BCR signaling inhibition; actives 0.05% (n = 340,000); ABC-DLBCL IkBa-CBG/CBR reporter, luminescence ratio, 4 h; Potency, µM (series often up to 46.1 µM), actives largely listed as inhibitors; active = well fitted inhibition curve with a large enough effect in the signal ratio, with a control signal flat, not every such curve was filed as active; inconclusive = small, poorly fitted or top-dose-only effect, or effect the other way, or a change in a side signal; the % refers to the signal ratio
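Compounds up to 46 uM were incubated four hours with TMD8 cells whose green CBG68 luciferase is fused to IkappaBalpha; red CBR luminescence normalised the signal, and concentration-effect curves were fitted to fusion, red and ratio data.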
uPA surface inh: blocks generation of uPA at the cell surface | cell surface uPA generation assay, qHTS | Potency, µM (titrated, usually from 38.3 µM), actives largely listed as inhibitors | actives 0.31% (n = 330,000); active = well fitted inhibition curve with a large enough effect; inconclusive = small, poorly fitted or top-dose-only effect; inactive = no such curve, though single readings can be large or run the other way; tested in mouse RAW 264.7 cells; note: nearly all actives have a fitted effect of over 55% in size
TDP-43 yeast inh: rescues yeast growth from TDP-43 toxicity. TDP-43 expressing yeast growth rescue, BacTiter-Glo, 24 h. Potency, µM (titrated, usually from 46.1 µM), hits mostly activators. actives 1.8% (n = 410,000); note: nearly all actives have a fitted effect of over 50% in size
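Galactose-induced TDP-43 yeast, OD600=0.02, compound pinned; 24 hr, 30 deg C; BacTiter-Glo luminescence for growth. Inhibitors of TDP-43 toxicity read as activators.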
aSyn rescue: alpha-synuclein toxicity inhibition in yeast | Yeast expressing alpha-synuclein, growth rescue, BacTiter-Glo, 24 h | Potency, µM (titrated, usually from 46.1 µM), most hits filed as activators | actives 0.14% (n = 370,000) | AID 652106; note: nearly all actives have a fitted effect of over 65% in size
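Screening used galactose-induced yeast with toxic alpha-synuclein levels, exposed to compound for 24 hr at 30 deg C. Cell growth, read with BacTiter-Glo luminescence, gave the measured signal.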
Abeta yeast res: compounds reversing amyloid beta toxicity in yeast. yeast expressing A-beta42, growth rescue, OD600, 48 h; response scale: 0% DMSO, 100% iron-clioquinol control. Potency, µM (series often up to 46.1 µM), hits mostly activators. actives 0.063% (n = 410,000). AID 1347071; note: nearly all actives have a fitted effect of over 55% in size
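Yeast growth medium received pinned compounds, then yeast cells expressing toxic A-beta were added; plates incubated at 30 C for 48 hr. Growth read as absorbance at 600 nm, normalized to DMSO and equimolar FeCl3 plus clioquinol controls.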
Numbers stand for hits; n = inactive; u = inconclusive; x = no result shown; [ ] = remark or other dose. Unless noted, calls come from the whole dose curve; as a rule, active = well fitted curve in the direction sought with a large enough effect; inconclusive = small, poorly fitted or top-dose-only effect, or another doubt; inactive = no such curve, though single readings can be large; an effect the other way counts as inactive or inconclusive.

SMILES | FUS yeast rescue | BCR signal inh | uPA surface inh | TDP-43 yeast inh | aSyn rescue | Abeta yeast res
COc1ccc2c(c1)c(=O)oc1cc(OCC(=O)N3CCCC(C)C3)ccc12 (stereo unspecified) | n | n | n | 25.1µM | n | n
Nc1c(C(=O)NCc2ccco2)nnn1CC(=O)Nc1ccccc1 | 39.8µM | n | n | n | n | n
CCCCN(C)c1nc(-c2ccco2)c2c(c1C#N)CC(C)(C)OC2 | n | u | u | 20µM | n | n
CCc1ccc(NC2CC(=O)N(CCc3ccc(OC)c(OC)c3)C2=O)cc1 (stereo unspecified) | n | n | n | 18µM | n | n
COc1cccc(OC)c1C(=O)Nc1ccc(S(=O)(=O)N2CCCCC2)cc1 | n | n | n | n | n | n
CNC(=S)N1N=C(c2cccs2)CC1c1ccc(F)cc1 (stereo unspecified) | n | n | n | 10µM | n | n
CC1(C(=O)Nc2ccc3c(c2)OCO3)CCN1C(=O)C1(c2ccc(Cl)cc2)CC1 (stereo unspecified) | u | x | x | n | n | n
COc1ccc(CNC(=O)CCSCc2cccc(F)c2)cc1 | n | n | n | 10µM | n | n
Cn1c2ccccc2c2cc(C(=O)N3CCOCC3)sc21 | n | u | n | 14µM | n | n
Cn1c(=O)c2c(ncn2CCOc2cccc(Br)c2)n(C)c1=O | n | u | u | 14µM | n | n
Cc1ccc(-n2c(Cc3cccn3C)nnc2SCC(=O)NC2CCCCC2)cc1 | n | n | x | n | n | n
COc1ccc(C(=O)NCc2cccs2)cc1S(=O)(=O)N1CCOCC1 | n | n | n | n | n | n
CC(C)[C@H]1COCCS(=O)(=O)N1Cc1ccc(Cl)cc1 | n | n | n | n | n | n
CCCCOc1ccccc1C1CC(=O)Nc2cc(C)c(C)cc21 (stereo unspecified) | n | u | x | n | x | n
Cc1cc(N2CCC(C)CC2)nc(-c2ccccc2O)n1 | n | n | n | u | n | n
Cc1cc(C(=O)CSc2nnc(-c3ccncc3)n2-c2ccccc2)c(C)n1C | 31.6µM | n | n | n | n | n
CCCCN=Cc1sc2ccc(OCC)cc2c1O | n | u | n | 16µM | n | n
Cn1nc(-c2ccccc2)c(C(=O)Nc2ccc(Cl)cc2)c1Cl | n | u | n | 3.16µM | n | n
COc1ccc(OC)c(CCNC(=O)c2c(C)oc3ncn(CC(C)C)c(=O)c23)c1 | u | x | x | 25.1µM | x | n
COc1cc(OC)cc(C(=O)Nc2sc3c(c2C(N)=O)CCC3)c1 | n | n | n | n | 3.5µM | n
CCCCOc1ccc(-c2cn3ccccc3n2)cc1[N+](=O)[O-] | n | n | 7.94µM | n | n | n
Cc1cccc(C)c1N1C(=O)c2cccc([N+](=O)[O-])c2C1=O | x | n | n | u | n | n
CCc1ccc(CNC(=O)c2c(C)oc3ncn(CC(C)C)c(=O)c23)cc1 | n | x | x | 25.1µM | x | n
CCOC(=O)NC(=O)CSc1nc(C)cc(C)c1C#N | n | n | n | 16µM | n | n
O=C(NCC1CCN(C(=O)c2cccc([N+](=O)[O-])c2)CC1)c1cccc([N+](=O)[O-])c1 | n | n | n | n | n | n
SMILES | FUS yeast rescue | BCR signal inh | uPA surface inh | TDP-43 yeast inh | aSyn rescue | Abeta yeast res
Cc1ccccc1Cn1cnc2c([N+](=O)[O-])c(C)c(C)cc21 | n | n | n | 12.6µM | n | n
Cn1nc(C(C)(C)C)cc1NC(=O)C1(C)CCN1C(=O)C1(c2ccccc2)CCCC1 (stereo unspecified) | n | x | x | 35µM | n | n
COc1ccc(Nc2nc(N3CCOCC3)nc(N3CCOCC3)n2)cc1Cl | n | n | n | 15.8µM | n | n
COc1ccc(-n2nc([N+](=O)[O-])c(=NCCC3=CCCCC3)n2O)cc1 | n | n | n | 20µM | n | n
Cc1cc(=O)[nH]c(N/N=C/c2cc(C)n(CC(F)(F)F)c2C)n1 | n | u | 0.251µM | n | n | n
CS(=O)(=O)N1CCN(c2ncccn2)CC1 | n | n | n | n | n | n
COc1cc(C(O)c2nc(-c3cccc(C(C)C)c3)cs2)ccc1F (stereo unspecified) | n | x | x | 22µM | n | n
Cc1ccc(N2CCN(C(=O)c3ccccc3Br)CC2)c(C)c1 | n | n | n | 16µM | n | n[9.22 µM]
CCn1c(SCc2ccc(F)cc2)nc2c(c1=O)SCC2 | n | u | n | 17.8µM | n | n
CCOc1cc(/C=C2/C(=O)ON=C2C)ccc1O | n | n | n | 17.8µM | n | u
CCN1C(=O)[C@H]2[C@@H](c3ccc(-c4ccccc4)cc3)N3CCCC[C@@]3(C(=O)OC)[C@H]2C1=O | u | n | n | 35.5µM | n | n
CCOc1ccc(NC(=S)NC(=O)c2c(Cl)cnn2CC)c([N+](=O)[O-])c1 | x | n | n | n | n | n
CC(=O)c1c(C)[nH]c(C(=O)NCc2ccccc2F)c1C | n | n | n | n | n | n
CCOC(=O)c1ccccc1NC(=O)Cc1sc(-c2cccnc2)nc1-c1ccc(C)cc1 | x | n | x | x | x | x
CCOC(=O)c1cn(-c2c(Cl)cccc2Cl)c2cc(Cl)c([N+](=O)[O-])cc2c1=O | n | n | 8.9µM | u | n | n
CC(C)(C)C(=O)Nc1ccc(Sc2ccc([N+](=O)[O-])cc2)cc1 | x | n | u | n | n | n
CCCCCCN(C(=O)CCl)c1ccccc1 | n | u | 2.5µM | u | n | n
COc1ccccc1CNC(=O)CSCc1cnn(-c2ccccc2)c1-n1cccc1 | n | n | n | 18µM | n | n
Cc1cccn2c(=O)c(C(=O)NCCc3ccc(Cl)cc3)cnc12 | n | n | x | n | x | n
NNC(=O)Cn1c2ccccc2c2ccccc21 | n | n | n | n | n | n
O=C(Nc1ccccc1Cl)Oc1ccc2ccccc2c1 | x | n | x | x | x | x
CCOC(=O)c1cnc2ccc(OCC)cc2c1N1CCN(c2cccc(Cl)c2)CC1 | u | x | x | 20µM | x | n
O=C(O)c1cccc(Nc2ncnc3sccc23)c1 | n | u | n | n[9.22 µM] | n | n
CCCCNc1c(-c2cccc(-c3cc(C(C)=O)cs3)c2)nc2ccc(C)cn12 | n | u | n | 11µM | n | n
Cc1ccc(-c2nc3cc(N)ccc3o2)cc1 | n | n | n | n | n | n
CC(C)c1ccc(-c2noc(SCC(=O)N3CCN(c4ccc(F)cc4)CC3)n2)cc1 | n | x | x | n | x | n
CCn1c(C)cc(C(=O)CSc2nnnn2C2CCCC2)c1C | x | n | n | 20µM | n | n

High-throughput results deposited in PubChem by National Center for Advancing Translational Sciences (NCATS).
